In PubChem BioAssay one finds composite z-score, z-score and composite Z-score data, which are given here for five molecules.

Active and inactive are the calls of the source.

The subject of assay [1] is Human papillomavirus type 1a protein E7 (residues 44-93). The experiment in a line: small molecules binding HPV E7 44-93 – biochemical, small-molecule microarray, residues 44-93, 635 nm fluorescence, primary screen (AID 1108).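 Also: E7 fragment applied at 1 µg/mL in TBST for 1 h at 4 C; score combines spot fluorescence with its signal to noise ratio.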 The following applies: fluorescence 635 nm, higher = more signal.
A short description of assay [2]: hepatitis C replication reporter changes, two-sided – Huh7 cells, luciferase reporter, HCV replication inhibitor project, primary screen (AID 1109).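 Also: huh7 hepatoma cells harbouring a luciferase neomycin HCV replicon reporter; luciferase luminescence as measure of HCV replicon replication; test concentration not given here.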 The following applies: Huh7 HCV replicon luciferase reporter, 48 h; higher = more signal.
Assay [3] has as its target Left-right determination factor 2 (Homo sapiens) (UniProt O00292). The experiment in a line: small molecules binding LEFTY2 protein – biochemical, small-molecule microarray, 635 nm fluorescence scan, primary screen (AID 1110). The following applies: higher = more signal.
Assay [4] concerns the target Calmodulin-1 (Homo sapiens) (UniProt P0DP23). Description: small molecules binding calmodulin-1 with EGTA – biochemical, small-molecule microarray, Cy5-labelled CALM1, profiling panel (AID 1111).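 Also: labelled calmodulin applied in Tris saline Tween buffer holding calcium plus EGTA and DTT.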 Particulars: Cy5-CALM1 binding fluorescence, higher = more signal.
Assay [5] has the same target. The experiment in a line: small molecules binding Ca-loaded calmodulin-1 – biochemical, small-molecule microarray, Cy5-labelled CALM1, plus calcium, artefact control for SMM control-protein annotation, profiling panel (AID 1112).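 Also: score merges spot fluorescence with signal to noise from triplicate slides.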 Particulars: Cy5-CALM1 binding fluorescence, higher = more signal.
The nature of assay [6]: probe aWnt5a binding to arrayed compounds – biochemical, biotinylated probe, 635/667 nm fluorescence, primary screen (AID 1113).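 Also: score merges 667 nm fluorescence intensity with signal-to-noise per printed feature.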 Particulars: small-molecule microarray, higher = more signal.
Assay [7] is described as follows: probe aShh binding to arrayed compounds – biochemical, biotinylated probe, 635/667 nm fluorescence, primary screen (AID 1114).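 Also: probe is biotin-labelled aShh protein from a stem cell growth factor screen; measures binding of labelled protein to compounds printed on the slide; score merges feature fluorescence at 667 nm with signal-to-noise.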 The following applies: small-molecule microarray, higher = more signal.
Assay [8] in a line: probe aNog binding to arrayed compounds – biochemical, biotinylated probe, 635/667 nm fluorescence, primary screen (AID 1115).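 Also: probe is biotinylated aNog protein used at 0.15 µg/mL for 1 h at 4 C; z-score combines 667 nm fluorescence of each spot with its signal to noise.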 The following applies: small-molecule microarray, higher = more signal.
In assay [9] the target is Torsin-1A-interacting protein 1 (Homo sapiens) (UniProt Q5JTV8). The experiment in a line: compound microarray binding of lysate hLAP1 – cell lysate, small-molecule microarray, COS7 lysate, 635/667 nm fluorescence, primary screen (AID 1116). The following applies: 635 nm fluorescence, higher = more signal.
Sequence of Torsin-1A-interacting protein 1 (Homo sapiens) (Q5JTV8 whole entry, looked up): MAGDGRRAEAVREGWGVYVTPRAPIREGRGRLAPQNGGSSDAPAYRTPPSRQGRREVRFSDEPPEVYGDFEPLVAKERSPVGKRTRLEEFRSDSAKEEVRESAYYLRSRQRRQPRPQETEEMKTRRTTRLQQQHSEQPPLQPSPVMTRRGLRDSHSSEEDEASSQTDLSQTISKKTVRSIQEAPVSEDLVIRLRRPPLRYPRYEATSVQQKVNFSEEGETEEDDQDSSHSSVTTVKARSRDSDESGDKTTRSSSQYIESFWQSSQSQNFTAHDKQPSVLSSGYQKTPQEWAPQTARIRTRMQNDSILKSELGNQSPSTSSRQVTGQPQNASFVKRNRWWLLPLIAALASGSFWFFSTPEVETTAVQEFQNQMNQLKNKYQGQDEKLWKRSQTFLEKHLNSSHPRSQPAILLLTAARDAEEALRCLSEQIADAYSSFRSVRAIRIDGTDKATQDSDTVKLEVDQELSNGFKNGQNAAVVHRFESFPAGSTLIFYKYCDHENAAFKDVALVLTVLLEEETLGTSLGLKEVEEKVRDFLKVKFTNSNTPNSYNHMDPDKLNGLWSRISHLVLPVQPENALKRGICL
Assay [10] has as its target Alpha-bungarotoxin (Bungarus multicinctus) (UniProt P60615). Description: compounds binding labelled alpha-BTX control protein – biochemical, small-molecule microarray, Alexa647 label, 635/667 nm fluorescence, artefact control for SMM control protein annotation, profiling panel (AID 1117). Particulars: alpha-BTX-A647 binding fluorescence, higher = more signal.
The target in the next assay is Albumin (Bos taurus) (UniProt P02769). The experiment in a line: compounds binding labelled BSA control protein – biochemical, small-molecule microarray, Alexa647 label, 635/667 nm fluorescence, artefact control for SMM control protein annotation, profiling panel (AID 1118).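 Also: score merges 667 nm emission intensity and signal-to-noise per printed compound spot.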 The following applies: BSA-A647 binding, fluorescence 635 nm, higher = more signal.
Sequence of Albumin (Bos taurus) (P02769 whole entry, looked up): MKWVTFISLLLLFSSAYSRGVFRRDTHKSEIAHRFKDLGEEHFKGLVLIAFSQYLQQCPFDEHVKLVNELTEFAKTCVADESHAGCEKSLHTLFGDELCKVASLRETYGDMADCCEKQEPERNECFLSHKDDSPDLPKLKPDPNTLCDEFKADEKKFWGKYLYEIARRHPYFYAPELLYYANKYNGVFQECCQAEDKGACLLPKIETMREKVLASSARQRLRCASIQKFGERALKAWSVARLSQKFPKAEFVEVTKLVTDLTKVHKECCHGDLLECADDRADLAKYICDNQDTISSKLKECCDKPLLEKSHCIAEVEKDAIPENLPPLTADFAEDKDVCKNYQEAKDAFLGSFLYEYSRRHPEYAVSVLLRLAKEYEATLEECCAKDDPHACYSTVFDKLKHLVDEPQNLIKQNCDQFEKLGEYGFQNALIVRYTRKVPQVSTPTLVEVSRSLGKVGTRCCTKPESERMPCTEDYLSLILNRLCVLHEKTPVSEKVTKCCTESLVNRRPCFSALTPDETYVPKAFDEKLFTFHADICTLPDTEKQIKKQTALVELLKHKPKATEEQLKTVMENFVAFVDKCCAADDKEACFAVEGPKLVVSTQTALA
The nature of assay [11]: probe aXIP binding to arrayed compounds – biochemical, NeuroSMM set, 635/667 nm fluorescence, primary screen (AID 1119).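 Also: probe is the protein aXip251-270 applied at 1 µg/mL to compound-printed slides; binding of probe to printed compounds measured as 667 nm fluorescence plus signal to noise.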 Particulars: small-molecule microarray, higher = more signal, called active from +8 up or from −8 down.
Assay [12] in a line: probe aNOTCH3 binding on compound microarray – biochemical, small-molecule microarray, 635/667 nm fluorescence, primary screen (AID 1120).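 Also: probe is a biotin-tagged antibody raised against NOTCH3 rather than NOTCH3 protein; score merges spot fluorescence near 667 nm with spot signal to noise.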 Particulars: higher = more signal.
Assay [13] can be described thus: probe aNOTCH2 binding on compound microarray – biochemical, small-molecule microarray, 635/667 nm fluorescence, primary screen (AID 1121).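 Also: score merges feature fluorescence read at 667 nm with its signal to noise.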 The following applies: higher = more signal.
Assay [14] concerns the target Carbonic anhydrase 2 (Homo sapiens) (UniProt P00918). Description: compounds binding carbonic anhydrase 2 – biochemical, small-molecule microarray, Alexa647-labelled CAII, profiling panel (AID 1122). Particulars: CAII-A647 binding fluorescence, higher = more signal.
Assay [15] is described as follows: COS7 lysate on small-molecule microarray, probe aHis, 635 nm (AID 1123).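 Also: z-score combines 667nm fluorescence intensity with signal-to-noise per printed compound spot.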 Particulars: COS7 cell lysate, fluorescence, higher = more signal.
Assay [16] in a line: probe aLAP1 signal on lysate-treated microarray – cell lysate, small-molecule microarray, COS7 lysate, primary screen (AID 1124).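 Also: lysate comes from COS7 cells expressing LAP1 and is applied at 0.3 µg/mL; score merges spot fluorescence near 667 nm with signal-to-noise over triplicate slides.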 The following applies: probe aLAP1, fluorescence, higher = more signal.
The next assay has as its system Sam68 (KHDRBS1). Description: compounds binding KHDRBS1 protein – biochemical, small-molecule microarray, 635 nm fluorescence, primary screen (AID 1125).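 Also: score merges 667 nm channel intensity with signal to noise over triplicate slides.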 Particulars: higher = more signal.
Assay [17] deals with Chordin-like protein 2 (CHRDL2). Description: compounds binding chordin-like 2 – biochemical, small-molecule microarray, 635 nm fluorescence, primary screen (AID 1126).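 Also: printed compound slides probed with Chrdl2 protein at 4 µg/mL for 1 h at 4 C; score merges 667 nm emission intensity with signal to noise over three replicate slides.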 The following applies: fluorescence 635 nm, higher = more signal.
Assay [18] addresses Concanavalin-A (Canavalia ensiformis) (UniProt P02866). The experiment in a line: compounds binding concanavalin A lectin – biochemical, small-molecule microarray, Alexa647 label, 635 nm, artefact control for SMM control protein annotation, primary screen (AID 1127).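 Also: z combines 667 nm emission intensity with signal-to-noise across three replicate slides.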 Particulars: ConA-A647 binding fluorescence, higher = more signal.

Sequence of Concanavalin-A (Canavalia ensiformis) (P02866 whole entry, looked up): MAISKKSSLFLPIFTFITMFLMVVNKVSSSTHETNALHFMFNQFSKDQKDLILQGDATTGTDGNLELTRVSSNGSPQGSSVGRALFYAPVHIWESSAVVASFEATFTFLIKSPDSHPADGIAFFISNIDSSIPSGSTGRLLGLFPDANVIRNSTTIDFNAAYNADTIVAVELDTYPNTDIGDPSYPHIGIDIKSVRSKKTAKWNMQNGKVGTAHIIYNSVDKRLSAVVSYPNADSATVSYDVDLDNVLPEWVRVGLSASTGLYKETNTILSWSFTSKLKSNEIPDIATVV
Sequence of Left-right determination factor 2 (Homo sapiens) (O00292 whole entry, looked up): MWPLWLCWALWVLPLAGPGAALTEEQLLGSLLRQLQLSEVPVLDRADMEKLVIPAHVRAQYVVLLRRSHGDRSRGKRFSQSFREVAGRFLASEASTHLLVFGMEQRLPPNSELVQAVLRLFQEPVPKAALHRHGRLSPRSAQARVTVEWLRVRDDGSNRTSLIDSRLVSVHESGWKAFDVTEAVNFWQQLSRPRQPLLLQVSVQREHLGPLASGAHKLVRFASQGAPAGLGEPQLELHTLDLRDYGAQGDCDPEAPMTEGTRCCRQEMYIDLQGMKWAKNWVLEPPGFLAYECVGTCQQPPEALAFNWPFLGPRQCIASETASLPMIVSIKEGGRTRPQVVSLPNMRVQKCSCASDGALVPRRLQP
Sequence of Alpha-bungarotoxin (Bungarus multicinctus) (P60615 whole entry, looked up): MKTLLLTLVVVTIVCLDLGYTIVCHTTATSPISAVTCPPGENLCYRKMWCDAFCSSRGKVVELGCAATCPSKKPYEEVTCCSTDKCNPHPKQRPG

`CCCN1C(=O)[C@]2(Cc3ccccc3)N=C(c3ccc(OCCCO)cc3)O[C@@H]2c2ccccc21`: the composite z-score is 1.06 in assay [1]; 0.118 in assay [3]; 1.14 in assay [4]; -0.422 in assay [5]; 0.027 in assay [6]; -0.231 in [7]. In addition, the composite z-score in assay [8] was -0.646; in [9], 0.42; in assay [10] it was 1.33; with Albumin (Bos taurus), 0.727; in [12], -0.0345; in assay [13], -0.142. Also, the composite z-score is 0.537 in [14]; 1.86 in [15]; 0.335 in assay [16]; 1.28 in the assay with Sam68 (KHDRBS1); 0.777 in assay [17]; 1.14 in [18]. Besides, in assay [2], the z-score is -2.7. Besides, the composite Z-score in [11] was -0.659 (inactive).
`CCOC(=O)C[C@H]1[C@H](OC(=O)c2ccc(-c3ccccc3)cc2)[C@@H](NC(=O)c2ccc3ccccc3c2)c2cc(OCCCO)ccc2N1C(=O)c1ccc2ccccc2n1`: the composite z-score in [1] is 1.18; in assay [3] it was 0.249; in assay [4], 1.31; in assay [5], 0.593; in [6], -0.0445; in assay [7] it was -0.112. Further, the composite z-score in assay [8] was -0.324; in assay [9], 0.639; in assay [10], 0.0804; with Albumin (Bos taurus), 0.587; in [12] it was 0.178; in assay [13] it was 0.0278. In addition, the composite z-score was 0.137 in assay [14]; 1.06 in assay [15]; -0.0403 in assay [16]; 1.04 in the assay with Sam68 (KHDRBS1); -0.0835 in assay [17]; 0.954 in [18]. The z-score in assay [2] was -1.07. Besides, the composite Z-score in [11] was 0.152 (inactive).
With `C[C@]1(C(=O)NC2CC2)c2ccccc2C(=O)N(Cc2ccc(OC(F)(F)F)cc2)[C@H]1c1ccc(CO)cc1`, the composite z-score in [1] was -0.633; in assay [3] it was -1.07; in assay [4] it was -0.42; in assay [5], 0.479; in [6] it was -0.0792; in assay [7], -0.0243. For the same molecule, the composite z-score was 0.625 in assay [8]; 0.297 in [9]; 0.585 in [10]; -0.85 with Albumin (Bos taurus); 0.0271 in [12]; 0.0049 in assay [13]. In addition, the composite z-score is 0.37 in [14]; 0.209 in assay [15]; 0.0915 in [16]; 0.0003 in the assay on Sam68 (KHDRBS1); -1.14 in [17]; -0.698 in assay [18]. The z-score in assay [2] is -0.144. In addition, the composite Z-score in [11] is -0.0189 (inactive).
On to `[N-]=[N+]=NCc1ccccc1C[C@@]1(C(=O)N2CCCCC2)N=C(c2ccc(OCCCO)cc2)O[C@@H]1c1ccccc1N=[N+]=[N-]`, for which the composite z-score in [1] is 1.37; in assay [3], -0.0573; in assay [4], 1.43; in assay [5], 0.795; in assay [6], -0.392; in assay [7] it was -0.284. The composite z-score in assay [8] was -0.919; in assay [9], 0.209; in assay [10], 0.809; in the assay with Albumin (Bos taurus), 0.79; in assay [12], 0.0522; in [13], -0.13. Besides, the composite z-score is 0.378 in assay [14]; 2.1 in assay [15]; -0.0562 in [16]; 1.09 with Sam68 (KHDRBS1); -0.186 in [17]; 1.08 in assay [18]. The z-score in [2] is -1.04. Moreover, the composite Z-score in [11] is 0.131 (inactive).
As to `COCCOC(=O)N1C(=O)[C@@]2(c3cc(C#CC4(O)CCCCCC4)ccc31)[C@H](C(N)=O)[C@H]1C(=O)O[C@H](c3ccccc3)[C@H](c3ccccc3)N1[C@@H]2c1ccccc1OCCO`, the composite z-score was 1.38 in assay [1]; 0.339 in [3]; -0.0545 in [4]; -0.0174 in assay [5]; -0.0758 in [6]; -0.223 in assay [7]. In addition, the composite z-score in assay [8] was -0.531; in [9], 0.529; in [10], 1.01; with Albumin (Bos taurus), 0.199; in assay [12], -0.6; in assay [13], -0.219. The composite z-score in assay [14] is 0.541; in assay [15], 2; in [16], 0.591; with Sam68 (KHDRBS1), 1.31; in assay [17], 0.369; in assay [18], 0.845. In addition, the z-score in assay [2] was -3.3. The composite Z-score in assay [11] is -0.526 (inactive).
